Laboratory results published in PubChem BioAssay (NCATS).
Results filed as inconclusive are left out. A call without a number means that no potency is given here. Values without a mark were called inactive. Active and inactive are the calls of the source. Calls come from the whole dose curve; as a rule, active = well fitted inhibition curve with a large enough effect; inconclusive = small, poorly fitted or top-dose-only effect; inactive = no such curve, though single readings can be large or run the other way.

Columns and labels:
[1] = tested on: Zika virus NS2B-NS3 protease (unlinked complex); assay: Primary screen GU Rhodamine qHTS for Zika virus inhibitors: Unlinked NS2B-NS3 protease assay (AID 1347159); settings: Recombinant ZIKV NS2B-NS3 protease, Rhodamine110 substrate fluorescence; series mostly up to 107 µM; note: nearly all actives have a fitted effect of over 60% in size
Procedure, shortened: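 Percent inhibition derives from the 15-min fluorescence change (ex 480, em 540 nm), normalized to no-enzyme and no-inhibitor wells. Reactions contained 25 nM NS2B-NS3 complex and 1.5 microM substrate in 10 mM Tris-HCl pH 8.0.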

[2] = tested on: Zika virus NS2B-NS3 protease (linked construct); assay: Primary screen NINDS Rhodamine qHTS for Zika virus inhibitors (AID 1347160); settings: purified NS2B-NS3 protease, Rhodamine110 substrate fluorescence; series mostly up to 33.1 µM; note: nearly all actives have a fitted effect of over 55% in size
Procedure, shortened: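 In 10 mM Tris-HCl pH 8.0 containing 0.01% Tween 20, linked NS2B-NS3 protease (25 nM final) is exposed to test compounds for 15 min. Cleavage of 1.5 microM Rhodamine110 substrate is tracked by fluorescence over 15 min.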

## CC1=CC(=O)CC(C)(C)C1CO[C@@H]1O[C@H](CO)[C@@H](O)[C@H](O)[C@H]1O (stereo partly drawn)
[1]
  Potency: inactive
[2]
  Potency: inactive

## COc1ccc(CCC(=O)c2c(O)cc(O[C@@H]3O[C@H](CO)[C@@H](O)[C@H](O)[C@H]3O[C@@H]3O[C@@H](C)[C@H](O)[C@@H](O)[C@H]3O)cc2O)cc1O
[1]
  Potency: inactive
[2]
  Potency: inactive

## CC(=O)C1CCC(=O)N1Cc1ccccc1 (stereo not drawn)
[1]
  Potency: inactive
[2]
  Potency: inactive

## CCN1CCN(C(=O)N[C@@H](C(=O)N[C@@H]2C(=O)N3[C@@H]2SC(C)(C)[C@@H]3C(=O)O)c2ccccc2)C(=O)C1=O
[1]
  Potency: inactive
[2]
  Potency: inactive

## O=C(NCC(=O)N1CCCC1)Nc1ccc2ccccc2c1
[1]
  Potency: inactive
[2]
  Potency: inactive

## C=C1CCC2(OC1)OC1CC3C4CC=C5CC(O)CC(O[C@@H]6OC[C@H](OC(=O)C(O)C(C)CC)[C@H](O)[C@H]6O[C@@H]6O[C@@H](C)[C@H](O)[C@@H](O)[C@H]6O)C5(C)C4CCC3(C)C1C2C (stereo partly drawn)
[1]
  Potency: inactive
[2]
  Potency: inactive

## O=C(Nc1ccc(N2CCC(C(=O)N3CCOCC3)CC2)cc1)c1cnc(Oc2ccccc2)nc1
[1]
  Potency: inactive
[2]
  Potency: inactive

## C=C1CCC2C(C)(C(=O)OC)CCCC2(C)C1CCC1=CCOC1=O (stereo not drawn)
[1]
  Potency: inactive
[2]
  Potency: inactive

## CNC(C)C(=O)NC(C(=O)N1CCCC1C(=O)Nc1cccc2ncccc12)C(C)C (stereo not drawn)
[1]
  Potency: inactive
[2]
  Potency: inactive

## CC1(C)CC[C@]2(C(=O)O)CC[C@]3(C)C(=CCC4[C@@]5(C)C[C@H](O)[C@H](O[C@@H]6O[C@H](CO)[C@@H](O)[C@H](O)[C@H]6O)[C@@](C)(CO)C5[C@H](O)C[C@]43C)[C@@H]2C1 (stereo partly drawn)
[1]
  Potency: inactive
[2]
  Potency: inactive

## COc1cc(C(C)=O)ccc1O[C@@H]1O[C@H](CO[C@@H]2OC[C@@H](O)[C@H](O)[C@H]2O)[C@@H](O)[C@H](O)[C@H]1O
[1]
  Potency: inactive
[2]
  Potency: inactive

## Cc1occc(=O)c1O[C@@H]1O[C@H](CO)[C@@H](O)[C@H](O)[C@H]1O
[1]
  Potency: inactive
[2]
  Potency: inactive

## CC1(C)C2CCC1(C)C(OC(=O)C(O)(CC(=O)O)CC(=O)O)C2 (stereo not drawn)
[1]
  Potency: inactive
[2]
  Potency: inactive

## Cc1ccc(Cl)cc1N(CC(=O)Nc1c(F)cccc1F)S(C)(=O)=O
[1]
  Potency: inactive
[2]
  Potency: inactive

## O=C(O)/C=C/c1ccc2occc2c1O[C@@H]1O[C@H](CO)[C@@H](O)[C@H](O)[C@H]1O
[1]
  Potency: inactive
[2]
  Potency: inactive

## CCc1cc(CC[C@]2(C3CCCC3)CC(O)=C(Cc3nc4nc(C)cc(C)n4n3)C(=O)O2)cc(CC)n1
[1]
  Potency: inactive
[2]
  Potency: inactive

## OC[C@@]1(O)CO[C@H](OC[C@H]2O[C@@H](OCCc3ccccc3)[C@H](O)[C@@H](O)[C@@H]2O)[C@@H]1O
[1]
  Potency: inactive
[2]
  Potency: inactive

## COc1cc(CC2COC(c3ccc(OC4OC(CO)C(O)C(O)C4O)c(OC)c3)C2CO)ccc1O (stereo not drawn)
[1]
  Potency: inactive
[2]
  Potency: inactive

## O=C(O)c1ccnc2cc(-c3nc4ccccc4n3CCN3CCCCC3)sc12
[1]
  Potency: inactive
[2]
  Potency: inactive

## CC(=O)O[C@@H]1C[C@@H](C)[C@](O)(CCC2=CC(=O)OC2)[C@@]2(C)CCCC(C)(C)C12 (stereo partly drawn)
[1]
  Potency: inactive
[2]
  Potency: inactive

## COc1c(O[C@@H]2O[C@H](CO)[C@@H](O)[C@H](O)[C@H]2O)c(CCC(=O)O)cc2ccoc12
[1]
  Potency: inactive
[2]
  Potency: inactive

## C=C(C(=O)O)C1CC(O)C2(C)CCCC(C)(O)C2C1 (stereo not drawn)
[1]
  Potency: inactive
[2]
  Potency: inactive

## COC1OC(OC)C(O)(CCC2(C)C(C)CCC3(C)C2CC(O)C(O)C32CO2)C1O (stereo not drawn)
[1]
  Potency: inactive
[2]
  Potency: inactive

## CC1(C)CC[C@]2(C(=O)O[C@@H]3O[C@H](CO)[C@@H](O)[C@H](O)[C@H]3O)CC[C@]3(C)C(=CCC4[C@@]5(C)C[C@H](O)[C@H](O[C@@H]6O[C@H](C(=O)O)[C@@H](O)[C@H](O)[C@H]6O)[C@@](C)(CO)C5CC[C@]43C)C2C1 (stereo partly drawn)
[1]
  activity change, negative = inhibition: 21.5% [at 19.1 µM]
[2]
  Potency: inactive

## CCC1(O)CC2c3cc(OC)c(OC)cc3CCN2CC1CC(C)C (stereo not drawn)
[1]
  Potency: inactive
[2]
  Potency: inactive

## CC1=C2CC(=O)C(C)CC/C=C(\C)CC2OC1=O (stereo not drawn)
[1]
  Potency: inactive
[2]
  Potency: inactive

## COC(=O)c1ccc(OC)cc1O[C@@H]1O[C@H](CO[C@@H]2OC[C@@H](O)[C@H](O)[C@H]2O)[C@@H](O)[C@H](O)[C@H]1O
[1]
  Potency: inactive
[2]
  Potency: inactive

## O=C(O[C@H]1[C@H](Oc2ccc(O)cc2CO)O[C@H](CO)[C@@H](O)[C@@H]1O)c1ccccc1
[1]
  Potency: inactive
[2]
  Potency: inactive

## CC1=CC(=O)CC(C)(C)[C@@]1(O)/C=C/C(C)O[C@@H]1O[C@H](CO)[C@@H](O)[C@H](O)[C@H]1O (stereo partly drawn)
[1]
  Potency: inactive
[2]
  Potency: inactive
